Values without a mark were called inactive.
Tests used:
Assay in all cases: log2 ratio of Biotin-Ahx-Ub-VS probe labelling (fragment/DMSO); higher = less target engagement (more negative = stronger competition), active = hit call of the paper (q ≤ 0.05, log2 ratio ≤ -1)
Settings in all cases: compound concentration: 200 uM; treatment time: 3 h
USP42 = target: T1, USP42 (UniProt Q9H9J4)
T1 sequence (whole entry): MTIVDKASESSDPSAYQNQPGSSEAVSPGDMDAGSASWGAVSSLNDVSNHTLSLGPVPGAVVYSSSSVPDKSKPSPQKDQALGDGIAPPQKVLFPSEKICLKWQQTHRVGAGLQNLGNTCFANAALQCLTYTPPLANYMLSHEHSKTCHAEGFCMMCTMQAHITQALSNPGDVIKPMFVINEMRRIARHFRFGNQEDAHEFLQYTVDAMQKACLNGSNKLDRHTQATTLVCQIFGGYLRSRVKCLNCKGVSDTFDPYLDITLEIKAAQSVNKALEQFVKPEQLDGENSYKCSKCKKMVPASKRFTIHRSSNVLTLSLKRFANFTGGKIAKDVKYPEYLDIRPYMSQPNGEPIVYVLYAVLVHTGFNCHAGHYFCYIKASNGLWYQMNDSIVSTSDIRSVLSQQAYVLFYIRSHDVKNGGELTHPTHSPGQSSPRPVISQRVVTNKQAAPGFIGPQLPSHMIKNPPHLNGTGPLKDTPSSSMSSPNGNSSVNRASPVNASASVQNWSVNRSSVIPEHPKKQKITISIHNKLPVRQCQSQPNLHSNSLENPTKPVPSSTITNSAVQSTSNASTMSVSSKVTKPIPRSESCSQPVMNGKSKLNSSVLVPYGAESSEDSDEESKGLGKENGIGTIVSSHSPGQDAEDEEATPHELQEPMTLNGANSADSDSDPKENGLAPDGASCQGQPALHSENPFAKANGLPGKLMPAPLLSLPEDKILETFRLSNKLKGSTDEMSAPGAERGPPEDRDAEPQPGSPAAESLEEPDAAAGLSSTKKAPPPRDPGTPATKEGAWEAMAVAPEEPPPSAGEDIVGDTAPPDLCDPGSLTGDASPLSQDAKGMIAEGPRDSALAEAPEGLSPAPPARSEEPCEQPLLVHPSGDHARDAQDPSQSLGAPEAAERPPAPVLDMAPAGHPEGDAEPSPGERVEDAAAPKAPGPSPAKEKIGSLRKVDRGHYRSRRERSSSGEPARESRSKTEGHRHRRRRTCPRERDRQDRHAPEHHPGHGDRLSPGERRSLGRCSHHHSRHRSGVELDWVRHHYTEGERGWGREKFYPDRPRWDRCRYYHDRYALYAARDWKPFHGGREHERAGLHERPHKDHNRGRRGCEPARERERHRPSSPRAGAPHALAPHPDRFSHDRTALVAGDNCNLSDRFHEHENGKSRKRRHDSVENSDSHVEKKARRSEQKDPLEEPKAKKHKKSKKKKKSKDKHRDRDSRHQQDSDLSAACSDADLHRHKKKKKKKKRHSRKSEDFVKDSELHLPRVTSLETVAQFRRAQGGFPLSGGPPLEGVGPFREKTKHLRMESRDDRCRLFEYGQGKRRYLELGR
How it was run: (§1)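 The table lists average log2 ratios of fragment over vehicle, from an unpaired t-test on global-median-normalised Spectronaut label-free quantities. Proteins with ≥2 unique peptides were used. Samples were HEK293T lysate (495 µg) treated in triplicate with fragment at 200 µM or vehicle for 3 h, then with Biotin-Ahx-Ub-VS (0.5 µM final) for 1 h, with labelled DUBs NeutrAvidin-enriched and run by diaPASEF LC-MS/MS.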

USP46 = USP46 (UniProt P62068)
USP46, sequence (P62068 whole entry): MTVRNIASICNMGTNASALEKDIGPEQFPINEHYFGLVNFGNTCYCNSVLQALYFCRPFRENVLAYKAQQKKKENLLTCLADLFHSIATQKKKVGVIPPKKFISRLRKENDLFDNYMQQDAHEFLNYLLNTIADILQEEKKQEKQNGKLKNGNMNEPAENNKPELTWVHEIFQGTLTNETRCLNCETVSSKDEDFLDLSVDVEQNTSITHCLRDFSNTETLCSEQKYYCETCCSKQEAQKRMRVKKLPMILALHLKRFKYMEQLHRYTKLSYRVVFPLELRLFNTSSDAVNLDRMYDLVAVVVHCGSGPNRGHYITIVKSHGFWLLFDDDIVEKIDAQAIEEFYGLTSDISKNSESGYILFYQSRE
How it was run: as §1

USP47 = target: T2, USP47 (UniProt Q96K76)
T2 sequence (whole entry): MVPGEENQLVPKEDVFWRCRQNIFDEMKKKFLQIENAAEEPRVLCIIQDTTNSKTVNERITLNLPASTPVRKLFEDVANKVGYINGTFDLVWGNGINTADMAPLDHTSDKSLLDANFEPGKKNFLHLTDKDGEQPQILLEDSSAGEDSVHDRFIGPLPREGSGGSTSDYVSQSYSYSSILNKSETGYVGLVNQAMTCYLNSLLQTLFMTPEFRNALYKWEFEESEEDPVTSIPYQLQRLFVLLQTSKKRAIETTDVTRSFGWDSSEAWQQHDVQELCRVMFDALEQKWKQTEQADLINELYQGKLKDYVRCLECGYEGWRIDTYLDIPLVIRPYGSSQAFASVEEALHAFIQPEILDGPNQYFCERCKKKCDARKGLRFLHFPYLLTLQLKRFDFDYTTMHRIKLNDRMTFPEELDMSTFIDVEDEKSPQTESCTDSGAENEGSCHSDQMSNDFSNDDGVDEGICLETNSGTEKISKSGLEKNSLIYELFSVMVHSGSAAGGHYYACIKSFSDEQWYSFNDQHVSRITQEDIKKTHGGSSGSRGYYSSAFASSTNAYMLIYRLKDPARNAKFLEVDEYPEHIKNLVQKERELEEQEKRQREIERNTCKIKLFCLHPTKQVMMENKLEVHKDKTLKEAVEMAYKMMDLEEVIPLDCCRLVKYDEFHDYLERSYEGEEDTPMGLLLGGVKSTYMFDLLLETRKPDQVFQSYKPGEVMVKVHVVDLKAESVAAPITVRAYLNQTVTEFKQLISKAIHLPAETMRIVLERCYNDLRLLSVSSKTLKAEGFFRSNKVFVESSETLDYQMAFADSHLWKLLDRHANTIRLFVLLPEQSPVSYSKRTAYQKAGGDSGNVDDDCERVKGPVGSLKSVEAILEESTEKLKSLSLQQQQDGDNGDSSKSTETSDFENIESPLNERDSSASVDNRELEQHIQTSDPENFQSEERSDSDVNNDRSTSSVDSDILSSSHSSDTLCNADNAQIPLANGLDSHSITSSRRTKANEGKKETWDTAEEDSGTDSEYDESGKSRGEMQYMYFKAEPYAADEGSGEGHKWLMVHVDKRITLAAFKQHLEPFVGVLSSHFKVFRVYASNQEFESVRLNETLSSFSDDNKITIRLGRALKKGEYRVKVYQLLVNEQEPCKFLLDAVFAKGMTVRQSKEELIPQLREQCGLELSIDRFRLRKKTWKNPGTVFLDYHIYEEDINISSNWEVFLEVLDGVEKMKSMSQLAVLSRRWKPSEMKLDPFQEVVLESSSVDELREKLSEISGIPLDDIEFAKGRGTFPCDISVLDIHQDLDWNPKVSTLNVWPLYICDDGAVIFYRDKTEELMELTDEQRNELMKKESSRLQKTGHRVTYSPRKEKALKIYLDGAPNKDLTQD
How it was run: as §1

USP48 = target: T3, USP48 (UniProt Q86UV5)
T3 sequence (whole entry): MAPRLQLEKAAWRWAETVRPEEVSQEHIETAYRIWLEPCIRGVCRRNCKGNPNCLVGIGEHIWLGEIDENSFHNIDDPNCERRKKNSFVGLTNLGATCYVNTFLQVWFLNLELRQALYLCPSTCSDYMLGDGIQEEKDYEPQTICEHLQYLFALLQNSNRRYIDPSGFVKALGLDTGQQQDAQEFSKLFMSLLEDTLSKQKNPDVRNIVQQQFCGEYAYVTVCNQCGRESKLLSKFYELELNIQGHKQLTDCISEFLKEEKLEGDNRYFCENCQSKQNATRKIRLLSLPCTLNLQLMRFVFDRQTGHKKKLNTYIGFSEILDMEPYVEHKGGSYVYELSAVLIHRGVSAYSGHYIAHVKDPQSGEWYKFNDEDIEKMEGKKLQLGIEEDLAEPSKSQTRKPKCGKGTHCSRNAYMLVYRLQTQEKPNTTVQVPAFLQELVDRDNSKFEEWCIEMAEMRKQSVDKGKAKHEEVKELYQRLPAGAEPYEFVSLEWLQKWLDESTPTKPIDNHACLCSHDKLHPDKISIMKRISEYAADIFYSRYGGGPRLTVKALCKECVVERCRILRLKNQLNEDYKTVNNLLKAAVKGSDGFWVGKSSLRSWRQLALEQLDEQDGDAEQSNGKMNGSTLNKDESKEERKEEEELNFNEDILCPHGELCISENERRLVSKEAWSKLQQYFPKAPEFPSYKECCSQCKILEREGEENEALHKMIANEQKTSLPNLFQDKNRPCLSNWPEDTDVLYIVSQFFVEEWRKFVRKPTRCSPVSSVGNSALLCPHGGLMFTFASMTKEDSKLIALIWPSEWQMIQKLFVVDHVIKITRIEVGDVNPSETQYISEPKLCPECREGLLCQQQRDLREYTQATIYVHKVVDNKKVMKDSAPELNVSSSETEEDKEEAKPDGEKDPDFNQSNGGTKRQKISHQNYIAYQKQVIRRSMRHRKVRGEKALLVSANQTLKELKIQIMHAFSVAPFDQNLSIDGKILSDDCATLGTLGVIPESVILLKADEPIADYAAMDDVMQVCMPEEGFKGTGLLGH
How it was run: as §1

USP5 = target: T4, USP5 (UniProt P45974)
T4 sequence (whole entry): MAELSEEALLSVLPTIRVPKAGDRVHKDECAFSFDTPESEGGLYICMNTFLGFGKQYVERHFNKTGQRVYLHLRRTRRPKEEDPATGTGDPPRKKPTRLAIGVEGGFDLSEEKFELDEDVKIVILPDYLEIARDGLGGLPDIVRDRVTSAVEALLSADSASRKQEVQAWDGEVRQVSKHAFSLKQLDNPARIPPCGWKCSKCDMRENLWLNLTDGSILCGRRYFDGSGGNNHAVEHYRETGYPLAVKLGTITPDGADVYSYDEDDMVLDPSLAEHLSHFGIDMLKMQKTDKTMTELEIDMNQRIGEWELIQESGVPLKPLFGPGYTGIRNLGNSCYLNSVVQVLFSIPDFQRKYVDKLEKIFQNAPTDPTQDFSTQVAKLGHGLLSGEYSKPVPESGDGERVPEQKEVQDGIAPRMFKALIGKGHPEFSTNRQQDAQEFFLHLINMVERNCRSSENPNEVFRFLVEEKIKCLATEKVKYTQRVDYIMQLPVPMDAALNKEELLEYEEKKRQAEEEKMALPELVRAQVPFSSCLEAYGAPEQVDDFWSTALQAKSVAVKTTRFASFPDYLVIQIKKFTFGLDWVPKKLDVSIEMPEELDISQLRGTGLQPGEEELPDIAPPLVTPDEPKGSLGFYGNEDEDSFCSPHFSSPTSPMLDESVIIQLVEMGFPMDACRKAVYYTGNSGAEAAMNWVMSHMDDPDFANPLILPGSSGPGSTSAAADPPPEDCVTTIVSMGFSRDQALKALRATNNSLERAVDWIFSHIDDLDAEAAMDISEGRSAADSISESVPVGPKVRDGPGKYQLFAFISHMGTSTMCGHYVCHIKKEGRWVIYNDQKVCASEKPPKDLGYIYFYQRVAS
How it was run: as §1

USP54 = USP54 (UniProt Q70EL1)
How it was run: as §1

USP7 = USP7 (UniProt Q93009)
USP7, sequence (Q93009 whole entry, looked up): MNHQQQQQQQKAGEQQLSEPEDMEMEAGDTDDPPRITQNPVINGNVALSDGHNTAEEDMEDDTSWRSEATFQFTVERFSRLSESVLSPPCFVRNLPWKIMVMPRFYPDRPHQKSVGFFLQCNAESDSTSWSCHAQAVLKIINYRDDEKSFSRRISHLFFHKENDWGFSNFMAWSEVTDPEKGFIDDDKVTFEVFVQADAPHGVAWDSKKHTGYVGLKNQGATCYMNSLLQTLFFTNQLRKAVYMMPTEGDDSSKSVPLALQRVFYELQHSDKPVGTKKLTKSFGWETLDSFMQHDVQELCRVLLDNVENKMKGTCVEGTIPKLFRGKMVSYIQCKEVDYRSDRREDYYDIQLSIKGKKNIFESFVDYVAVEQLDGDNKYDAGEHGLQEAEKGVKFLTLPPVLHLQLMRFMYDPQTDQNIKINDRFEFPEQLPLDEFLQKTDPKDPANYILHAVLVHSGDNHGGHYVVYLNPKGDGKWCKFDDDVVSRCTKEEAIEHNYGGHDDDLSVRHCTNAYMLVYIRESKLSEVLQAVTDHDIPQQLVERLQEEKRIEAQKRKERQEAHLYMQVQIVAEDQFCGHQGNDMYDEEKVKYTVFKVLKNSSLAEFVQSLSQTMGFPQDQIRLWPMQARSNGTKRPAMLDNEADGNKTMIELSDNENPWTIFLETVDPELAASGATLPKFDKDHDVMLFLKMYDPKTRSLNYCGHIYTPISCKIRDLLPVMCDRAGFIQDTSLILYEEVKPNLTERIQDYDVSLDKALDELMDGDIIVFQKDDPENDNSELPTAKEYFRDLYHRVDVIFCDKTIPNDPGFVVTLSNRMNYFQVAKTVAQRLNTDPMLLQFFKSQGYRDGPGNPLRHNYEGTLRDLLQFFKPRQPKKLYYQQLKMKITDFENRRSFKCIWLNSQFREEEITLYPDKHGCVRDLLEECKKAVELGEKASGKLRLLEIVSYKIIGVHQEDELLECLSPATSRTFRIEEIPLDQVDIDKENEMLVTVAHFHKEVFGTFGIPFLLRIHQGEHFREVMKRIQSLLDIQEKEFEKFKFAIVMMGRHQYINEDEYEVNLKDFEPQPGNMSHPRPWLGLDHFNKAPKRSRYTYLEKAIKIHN
How it was run: as §1

USP8 = target: T5, USP8 (UniProt P40818)
T5 sequence (whole entry): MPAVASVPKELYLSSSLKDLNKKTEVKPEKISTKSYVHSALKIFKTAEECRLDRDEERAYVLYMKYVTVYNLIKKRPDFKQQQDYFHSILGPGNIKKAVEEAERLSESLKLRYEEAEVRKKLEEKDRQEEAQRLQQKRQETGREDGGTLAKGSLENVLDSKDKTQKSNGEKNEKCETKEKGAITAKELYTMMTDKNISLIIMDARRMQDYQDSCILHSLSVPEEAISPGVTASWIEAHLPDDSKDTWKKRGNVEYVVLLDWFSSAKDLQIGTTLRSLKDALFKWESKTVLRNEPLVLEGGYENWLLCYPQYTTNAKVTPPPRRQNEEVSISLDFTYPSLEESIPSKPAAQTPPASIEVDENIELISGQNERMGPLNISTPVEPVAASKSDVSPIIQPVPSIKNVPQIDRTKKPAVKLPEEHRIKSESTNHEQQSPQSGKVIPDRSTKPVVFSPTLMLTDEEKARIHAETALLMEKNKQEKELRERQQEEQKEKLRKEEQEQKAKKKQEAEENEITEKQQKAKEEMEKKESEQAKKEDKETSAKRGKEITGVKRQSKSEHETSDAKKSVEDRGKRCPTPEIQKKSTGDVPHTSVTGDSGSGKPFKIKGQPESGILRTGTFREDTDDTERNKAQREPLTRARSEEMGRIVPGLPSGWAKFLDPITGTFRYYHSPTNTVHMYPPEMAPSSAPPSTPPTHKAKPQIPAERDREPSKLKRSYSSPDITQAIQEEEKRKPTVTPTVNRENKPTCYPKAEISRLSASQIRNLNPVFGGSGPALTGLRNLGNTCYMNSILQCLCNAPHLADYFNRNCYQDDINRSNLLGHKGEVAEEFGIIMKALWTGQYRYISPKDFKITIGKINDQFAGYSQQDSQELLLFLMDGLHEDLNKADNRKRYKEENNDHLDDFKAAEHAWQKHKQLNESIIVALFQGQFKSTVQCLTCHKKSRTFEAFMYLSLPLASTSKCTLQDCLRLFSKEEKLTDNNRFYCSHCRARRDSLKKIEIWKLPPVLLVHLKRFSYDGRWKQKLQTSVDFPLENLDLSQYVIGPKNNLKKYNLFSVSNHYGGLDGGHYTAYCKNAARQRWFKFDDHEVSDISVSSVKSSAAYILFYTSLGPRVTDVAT
How it was run: as §1

USP9X = USP9X (UniProt Q93008)
USP9X, sequence (Q93008 whole entry): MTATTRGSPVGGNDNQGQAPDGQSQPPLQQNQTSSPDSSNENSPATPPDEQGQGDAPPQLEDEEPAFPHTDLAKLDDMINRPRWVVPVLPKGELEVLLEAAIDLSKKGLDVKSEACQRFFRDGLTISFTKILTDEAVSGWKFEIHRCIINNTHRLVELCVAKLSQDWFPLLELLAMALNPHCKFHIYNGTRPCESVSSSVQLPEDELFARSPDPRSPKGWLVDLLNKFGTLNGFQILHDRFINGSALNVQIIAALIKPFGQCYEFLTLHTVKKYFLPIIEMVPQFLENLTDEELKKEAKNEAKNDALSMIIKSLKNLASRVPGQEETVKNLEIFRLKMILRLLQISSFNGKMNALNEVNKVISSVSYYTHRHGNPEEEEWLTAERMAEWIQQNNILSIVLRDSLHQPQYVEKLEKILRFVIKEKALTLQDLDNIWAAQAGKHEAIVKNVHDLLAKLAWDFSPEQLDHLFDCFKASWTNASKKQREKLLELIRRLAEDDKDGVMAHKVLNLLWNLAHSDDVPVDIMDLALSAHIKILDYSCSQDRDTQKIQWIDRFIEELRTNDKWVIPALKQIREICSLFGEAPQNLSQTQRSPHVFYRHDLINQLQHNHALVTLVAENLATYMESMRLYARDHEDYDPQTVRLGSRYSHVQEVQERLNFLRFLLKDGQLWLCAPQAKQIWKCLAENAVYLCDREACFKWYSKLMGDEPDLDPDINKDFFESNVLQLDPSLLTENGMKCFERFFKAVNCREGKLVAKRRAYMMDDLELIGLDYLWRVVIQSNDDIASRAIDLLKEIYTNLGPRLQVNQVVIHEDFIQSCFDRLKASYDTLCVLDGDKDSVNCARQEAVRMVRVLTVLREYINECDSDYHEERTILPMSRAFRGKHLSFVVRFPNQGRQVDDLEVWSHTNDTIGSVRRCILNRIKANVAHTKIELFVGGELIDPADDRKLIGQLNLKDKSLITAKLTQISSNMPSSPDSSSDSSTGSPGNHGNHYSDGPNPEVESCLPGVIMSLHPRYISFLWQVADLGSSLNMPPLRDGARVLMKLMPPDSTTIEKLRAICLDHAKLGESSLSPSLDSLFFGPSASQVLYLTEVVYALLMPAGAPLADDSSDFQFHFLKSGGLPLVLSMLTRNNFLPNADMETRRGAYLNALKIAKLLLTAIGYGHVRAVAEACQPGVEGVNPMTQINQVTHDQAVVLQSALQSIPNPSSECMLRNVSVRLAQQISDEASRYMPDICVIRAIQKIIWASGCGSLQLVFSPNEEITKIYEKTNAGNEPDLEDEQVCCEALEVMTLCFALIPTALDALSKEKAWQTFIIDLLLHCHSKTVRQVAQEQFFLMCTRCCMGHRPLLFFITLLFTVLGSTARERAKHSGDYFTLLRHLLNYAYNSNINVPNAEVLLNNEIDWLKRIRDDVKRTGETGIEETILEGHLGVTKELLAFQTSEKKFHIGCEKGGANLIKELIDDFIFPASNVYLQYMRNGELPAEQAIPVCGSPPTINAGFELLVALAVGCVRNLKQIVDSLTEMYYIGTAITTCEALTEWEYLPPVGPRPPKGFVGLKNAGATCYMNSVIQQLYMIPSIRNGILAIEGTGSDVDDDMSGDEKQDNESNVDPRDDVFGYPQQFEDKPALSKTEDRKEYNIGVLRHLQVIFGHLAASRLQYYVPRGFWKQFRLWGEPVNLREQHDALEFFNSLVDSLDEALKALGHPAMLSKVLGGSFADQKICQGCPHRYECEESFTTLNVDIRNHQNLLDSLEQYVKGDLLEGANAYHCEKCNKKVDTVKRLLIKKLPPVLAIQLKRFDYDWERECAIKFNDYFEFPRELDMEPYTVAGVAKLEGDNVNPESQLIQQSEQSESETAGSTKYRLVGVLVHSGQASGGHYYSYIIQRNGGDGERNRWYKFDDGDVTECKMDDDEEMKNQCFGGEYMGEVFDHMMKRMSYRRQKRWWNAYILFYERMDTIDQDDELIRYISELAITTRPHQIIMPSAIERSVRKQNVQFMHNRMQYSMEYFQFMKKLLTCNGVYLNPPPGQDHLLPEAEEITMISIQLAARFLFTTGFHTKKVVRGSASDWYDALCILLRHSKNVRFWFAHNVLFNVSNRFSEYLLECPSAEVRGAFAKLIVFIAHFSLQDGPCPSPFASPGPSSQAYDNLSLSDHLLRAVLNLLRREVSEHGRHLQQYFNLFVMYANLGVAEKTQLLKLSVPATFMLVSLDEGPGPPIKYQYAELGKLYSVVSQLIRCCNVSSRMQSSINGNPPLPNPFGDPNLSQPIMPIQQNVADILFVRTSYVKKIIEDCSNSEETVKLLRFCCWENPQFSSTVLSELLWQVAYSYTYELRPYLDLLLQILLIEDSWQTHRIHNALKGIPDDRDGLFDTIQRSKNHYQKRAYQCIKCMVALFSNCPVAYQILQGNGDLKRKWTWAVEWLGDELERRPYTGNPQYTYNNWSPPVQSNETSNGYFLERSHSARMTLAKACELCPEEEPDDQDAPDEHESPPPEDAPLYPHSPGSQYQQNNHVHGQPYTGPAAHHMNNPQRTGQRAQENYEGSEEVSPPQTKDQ
How it was run: as §1

UniProt O00487 = target: UniProt O00487
UniProt O00487, sequence (O00487 whole entry): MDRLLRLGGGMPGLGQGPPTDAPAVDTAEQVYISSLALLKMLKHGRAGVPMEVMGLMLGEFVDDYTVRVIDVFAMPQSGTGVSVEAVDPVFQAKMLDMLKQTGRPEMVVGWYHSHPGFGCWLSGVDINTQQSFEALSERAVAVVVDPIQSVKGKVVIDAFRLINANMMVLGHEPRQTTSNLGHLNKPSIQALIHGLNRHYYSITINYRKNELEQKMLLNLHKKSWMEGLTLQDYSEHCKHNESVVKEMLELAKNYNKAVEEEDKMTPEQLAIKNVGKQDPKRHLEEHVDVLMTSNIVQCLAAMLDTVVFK
How it was run: as §1

## O=C(CCl)Nc1ccc2c(c1)OC(F)(F)O2
USP42
  log2 ratio of Biotin-Ahx-Ub-VS probe labelling: -0.384
USP46
  log2 ratio of Biotin-Ahx-Ub-VS probe labelling: -0.0942
USP47
  log2 ratio of Biotin-Ahx-Ub-VS probe labelling: -1.16 (active)
USP48
  log2 ratio of Biotin-Ahx-Ub-VS probe labelling: -0.476
USP5
  log2 ratio of Biotin-Ahx-Ub-VS probe labelling: 0.218
USP54
  log2 ratio of Biotin-Ahx-Ub-VS probe labelling: 0.684
USP7
  log2 ratio of Biotin-Ahx-Ub-VS probe labelling: -0.296
USP8
  log2 ratio of Biotin-Ahx-Ub-VS probe labelling: -0.29
USP9X
  log2 ratio of Biotin-Ahx-Ub-VS probe labelling: -0.301
UniProt O00487
  log2 ratio of Biotin-Ahx-Ub-VS probe labelling: 0.0325
